# This is a sample that favours compounds with a hit; in the whole collection about 6.9% have one here.
# MPTP inh – permeability transition pore inhibition; isolated mouse mitochondria, Ca2+ swelling absorbance, 30 min; inhibition, % at 10 µM; 360,000 tested, 1.4% active; AID 602449;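 active = inhibition of 50% or more, scaled per plate between neutral and stimulator controls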;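 also: 0% = DMSO wells given calcium and 100% = 1 mM EGTA wells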
# SKKanGAS inh – blocks kanamycin growth of S. pyogenes SKKanGAS strain; BacTiter-Glo, 6 h; inhibition, % at 7.5 µM; 300,000 tested, 1.3% active; AID 1662;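 active = mean replicate score, as percent of positive control median, at least 50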;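 also: strain carries kanamycin resistance gene driven by streptokinase promoter and grows in 40 µg/ml kanamycin; loss of luminescence reflects streptokinase promoter inhibition or plain growth inhibition; 0% = median of DMSO wells and 100% = positive control at its reference dose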
# Beta apoptosis – blocks beta cell apoptosis. INS-1E cytokine-induced death, ATP luminescence, 48 h; percent of positive-control rescue, neutral wells zero. 300,000 tested, 0.8% active. AID 435005. protection from apoptosis, % (no concentration beside the values);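 active = Every replicate reaches about 75%, or at least half do and their mean reaches it too, limit read from the data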;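 also: 0% = cytokine-treated negative control wells and 100% = positive control rescue; higher means more ATP so stronger rescue from cytokine killing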
# Mdm2-MdmX inh – human Mdm2/MdmX binding inhibition. O15151+Q00987. SaOS-2 split-luciferase Mdm2/MdmX complementation, luminescence. inhibition, % at 8 µM. 330,000 tested, 3% active. AID 485346;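 active = inhibition of at least 50% at 8 µM in the primary screen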
# Target sequence (O15151 whole entry, looked up): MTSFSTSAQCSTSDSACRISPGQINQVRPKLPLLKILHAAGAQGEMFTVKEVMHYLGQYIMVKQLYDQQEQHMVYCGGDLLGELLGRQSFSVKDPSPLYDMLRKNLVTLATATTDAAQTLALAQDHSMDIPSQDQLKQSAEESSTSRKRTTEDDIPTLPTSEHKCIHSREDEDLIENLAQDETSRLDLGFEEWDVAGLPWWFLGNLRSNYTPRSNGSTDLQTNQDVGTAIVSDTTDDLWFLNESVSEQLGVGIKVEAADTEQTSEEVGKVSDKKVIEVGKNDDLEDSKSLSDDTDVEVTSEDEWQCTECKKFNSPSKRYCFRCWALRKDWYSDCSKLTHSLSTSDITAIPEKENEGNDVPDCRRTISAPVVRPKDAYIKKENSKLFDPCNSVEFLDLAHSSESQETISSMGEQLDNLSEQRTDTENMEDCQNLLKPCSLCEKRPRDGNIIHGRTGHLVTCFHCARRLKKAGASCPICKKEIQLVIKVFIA
# Target sequence (Q00987 whole entry, looked up): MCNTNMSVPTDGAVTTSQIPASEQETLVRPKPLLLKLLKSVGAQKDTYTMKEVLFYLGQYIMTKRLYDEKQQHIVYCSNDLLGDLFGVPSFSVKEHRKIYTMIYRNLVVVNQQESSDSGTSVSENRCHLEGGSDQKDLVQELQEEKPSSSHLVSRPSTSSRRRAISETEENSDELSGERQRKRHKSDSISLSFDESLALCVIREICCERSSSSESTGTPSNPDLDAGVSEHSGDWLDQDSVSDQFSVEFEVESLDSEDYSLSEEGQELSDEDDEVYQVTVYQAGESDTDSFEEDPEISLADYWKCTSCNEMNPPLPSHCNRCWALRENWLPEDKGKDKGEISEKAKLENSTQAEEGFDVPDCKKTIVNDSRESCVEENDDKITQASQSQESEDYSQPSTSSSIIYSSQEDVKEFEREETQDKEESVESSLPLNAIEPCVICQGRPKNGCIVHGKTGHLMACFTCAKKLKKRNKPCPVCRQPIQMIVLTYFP
# GRIN3A LBD mod – modulates the human NR3A ligand-binding domain. NR3A LBD differential scanning fluorimetry, Tm shift; 0% = protein alone, 100% = glycine-bound protein. Tm shift relative to glycine control, % at 25 µM. 340,000 tested, 2.5% active. AID 1259313;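 active = melting temperature shift of at least 10% of the positive control shift, at one fixed dose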
# CSC inhib – cancer stem cell inhibition | 300,000 tested, 1.1% active | cancer stem cell-like cells viability, luminescence | inhibition, % at 7.5 µM | AID 2717; in the data active = inhibition above about 75%; tested in HMLE shEcad cells
# An asterisk follows results filed as active; u = inconclusive; x = not tested or not shown.
SMILES,MPTP inh,SKKanGAS inh,Beta apoptosis,Mdm2-MdmX inh,GRIN3A LBD mod,CSC inhib
COc1ccccc1-n1ccnc(SCC(=O)NCCc2ccccc2)c1=O,1.2,11.6,-11.5,-8.2,2.8,5.5
CCOC(=O)C(C)Sc1nc2c(c(=O)[nH]c(=O)n2C)n1C/C=C(/C)Cl (stereo not drawn),-2.8,4.4,-0.1,3.8,10.8*,-9.7
Cc1ccc2nc(NC3=NC(CC(=O)O)C(=O)N3)nc(C)c2c1 (stereo not drawn),x,-2.7,-1.9,12.1,x,12.5
CC(=O)Nc1ccc(Oc2nc(C(F)(F)F)nc3ccccc23)cc1,-0.2,-1.5,-1.2,3.6,0.1,7.7
CSc1cccc(N2CC(C(=O)NCCC3=CCCCC3)CC2=O)c1 (stereo not drawn),-1.0,3.3,2.0,-14.0,-1.6,1.0
CCc1nnc(NC(=O)CSc2ccc(-c3ccc(-n4cccn4)cc3)nn2)s1,-0.7,3.5,x,-47.5,34.6*,8.3
CCCCCCCCCCNC(=O)C(=O)Nc1ccccn1,0.9,-6.0,-0.8,6.9,12.2*,-5.1
Cn1cc([N+](=O)[O-])c(C(=O)Nc2cc(Oc3ccccc3)cc([N+](=O)[O-])c2)n1,0.6,6.7,0.5,x,9.0,95.7*
CN(c1ccccc1)S(=O)(=O)c1ccc(Cl)c(C(=O)Nc2nc3ccccc3[nH]2)c1,3.8,8.6,21.3,28.7,-17.7,-3.2
CC(=O)N1CCN(c2ccc(NC(=O)c3ccc(Cl)c([N+](=O)[O-])c3)cc2)CC1,-0.5,0.2,-7.7,-13.1,14.7*,3.5
COc1ccccc1OCCOCCOc1c(C)cc(C)cc1Br,-1.3,-1.0,-1.1,-11.7,3.2,7.1
CCCCC(=O)Nc1ccc2c(c1)nc(CCN1CCN(C)CC1)n2C,-0.5,-7.9,3.7,14.6,-0.7,-19.9
COc1ccc(CNC(=O)[C@H](Cc2ccccc2)NC(=O)CC[C@H]2O[C@@H](n3ccc(=O)[nH]c3=O)[C@H](O)[C@@H]2O)cc1,-2.0,x,x,x,x,x
COc1ccc(-c2cnnc(N/N=C/c3ccc(O)c(O)c3)n2)cc1,0.4,-4.3,14.9,13.2,-4.4,57.0
C/C(=N\Nc1cccc([N+](=O)[O-])c1)c1cc2ccccc2o1,4.0,-9.0,1.3,-12.5,29.3*,4.5
CCOc1cc(/C=N/Nc2ccc(C(=O)O)cc2)ccc1OC(=O)c1ccccc1C,7.0,75.1*,6.4,2.4,-6.3,4.5
C=CCNc1nc(-c2c(C)nc3sccn23)cs1,8.8,-12.2,3.8,9.7,-0.1,4.9
CCN(CC(=O)NCc1cccs1)C(=O)/C=C/c1cc(OC)c(OC)c(OC)c1,-0.1,x,x,-7.2,-1.0,x
O=C(Nc1ccc(NS(=O)(=O)c2ccc([N+](=O)[O-])cc2)cc1)c1ccco1,-0.7,-1.8,-2.4,15.2,-11.2,-2.5
O=C1NC(=S)SC1=Cc1cc(Br)ccc1O,2.7,x,x,x,30.7*,x
COc1cccc(-c2nn(-c3ccccc3)cc2C(=O)Nc2nccs2)c1,0.5,61.6*,9.4,35.3,-1.7,25.5
Cn1ncc2c(Nc3ccccc3Br)ncnc21,-5.6,4.4,-6.1,20.9,14.0*,0.9
CNC(=S)N/N=C/c1c2ccccc2c(Cl)c2ccccc12,-0.6,18.1,6.7,18.8,-2.7,10.3
O=C(O)CNC(=O)c1ccc(NC(=O)/C(=C/c2ccccc2)NC(=O)c2ccco2)cc1,-0.2,5.9,-4.9,3.6,2.0,-8.6
C=CCn1c(CNC(=O)c2cccs2)nnc1SCC(=O)c1ccc(Br)cc1,7.2,-0.2,-0.8,18.3,13.3*,-10.6
SMILES,MPTP inh,SKKanGAS inh,Beta apoptosis,Mdm2-MdmX inh,GRIN3A LBD mod,CSC inhib
O=C1C(Nc2ccccc2)=C/C(=N/S(=O)(=O)c2cccs2)c2ccccc21,10.1,96.6*,105.2*,x,-25.5,112.5*
c1ccc(CNc2ncnc3sc4c(c23)CCC4)nc1,-1.1,1.4,-6.3,30.7,-4.1,-9.3
Cc1ccc2sc(=O)[nH]c2c1,2.3,-1.5,-2.0,14.1,-0.6,-16.8
O=C(N/N=C/c1cc(Cl)cc([N+](=O)[O-])c1O)c1ccc2c(c1)OCO2,9.3,2.3,22.1,35.8,-1.4,31.3
Cc1cc(C(=O)NNc2ccc(F)cc2F)no1,0.3,-6.0,-8.8,4.9,0.5,75.1*
Cc1cc(C(=O)NCC(=O)Nc2c(C)cccc2C)c(C)o1,0.1,12.3,x,1.8,2.9,0.6
O=C(Oc1cccc(Nc2ncnc3ccccc23)c1)c1ccccc1Cl,2.4,60.6*,18.0,45.6,0.4,0.3
CCN1C(=O)/C(=C\C(=O)c2cccs2)c2cc(Br)ccc21,-2.3,37.6,7.2,-4.2,31.7*,-3.9
Cc1ccccc1CC1SC(N)=NC1=O (stereo not drawn),-0.5,-2.3,-1.1,5.6,0.1,-9.2
O=C(CCc1c[nH]c2ccccc12)OCC(=O)N1CCN(S(=O)(=O)c2ccccc2)CC1,-1.3,17.7,-2.1,6.5,-1.1,-5.5
COc1ccc(C(c2c(O)ccc3ccccc23)N2CCOCC2)c(OC)c1 (stereo not drawn),4.7,7.1,-16.1,-28.5,0.4,100.8*
COc1ccc(C(=O)NCC(=O)N/N=C(\C)c2ccco2)cc1OC,-0.6,2.8,1.0,17.7,3.4,-8.2
O=C(CCCc1ccccc1)NCCc1ccccc1,2.1,2.6,-7.6,-17.5,-0.3,-5.8
C=CCC[C@@H](CCCCC)OC(=O)/C=C/[C@H](O)[C@@H](O)C[C@H](O)CC=C,0.8,x,x,x,x,x
Cc1ccnc(Nc2nc(-c3ccc(O)cc3O)cs2)c1,2.9,6.6,8.0,7.0,40.0*,u
Cc1ccsc1C(=O)N1CCC1(C)C(=O)NCC(C)(C)C (stereo not drawn),0.2,x,x,x,x,x
Cc1ccc(O)c(CNc2ccc(S(=O)(=O)Nc3nccs3)cc2)c1,-0.2,9.6,-4.8,21.7,-4.2,6.2
N#C/C(=C/Nc1ccccc1F)S(=O)(=O)c1ccc(Cl)cc1,11.6,-2.1,1.8,12.6,-4.3,16.6
Cc1ccc(NC(=O)CSc2n[nH]c(C)c2[N+](=O)[O-])cc1,3.7,1.6,-9.1,33.8,4.0,9.3
COc1ccc(Br)cc1/C=N/NC(=O)c1cc(Br)ccc1O,x,9.3,-4.7,20.6,x,x
Cc1sc(NC(=O)c2cccs2)nc1-c1ccccc1,-0.1,4.9,-1.2,17.3,-9.3,14.1
O=c1cc(-c2ccc(O)cc2)oc2c(-c3c(O)cc(O)c4c(=O)cc(-c5ccc(O)cc5)oc34)c(O)cc(O)c12,7.5,x,x,12.8,21.4*,x
O=C(Nc1ccc(O)cc1)/C(=C\C=C\c1ccccc1)NC(=O)c1ccccc1,2.5,15.2,-3.6,7.4,27.4*,-11.4
Cc1ccc(Nc2nc(C)cs2)cc1,0.1,-1.3,2.2,-105.6,25.8*,x
Nc1n[nH]c(C2CC2)c1N=Nc1ccc(Cl)cc1,1.4,-4.0,-12.5,34.3,10.9*,17.4
Cc1cccc(-c2oc3ccccc3c2C#CCCO)c1,1.1,2.9,-3.5,13.1,-6.9,89.5*
O=C(CN1C(=O)S/C(=C\c2ccc(O)cc2)C1=O)c1ccccc1,-0.1,-2.3,x,19.0,10.1*,-10.7
CCOC(=O)c1c(N)sc(C(=O)Nc2ccc3c(c2)OCO3)c1C,1.0,7.3,11.6,-0.3,27.7*,35.4

# High-throughput results deposited in PubChem by several laboratories.
